# GPR151 ag – activators of human GPR151; Q8TDV0; PathHunter beta-arrestin GPR151 cells, luminescence; activation, % at 11.2 µM; 650,000 tested, 1% active; AID 1508602; in the data active = activation above about 4.9%;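 note: 0% = median of compound wells and 100% = cells with positive control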
# FBW7 activator – activators of human E3 ligase FBW7 | 650,000 tested, 0.13% active | Q969H0 | AID 1259310 | normalized activity (activation), % at 26.1 µM | AlphaScreen FBW7–phospho-cyclin E peptide binding, activator screen; in the data active = normalized activity above about 1.9%;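 note: purified mutant Fbw7 with reduced substrate affinity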
# MITF inh – human MITF inhibition, primary screen | O75030 | AlphaScreen MITF homodimerization, bead proximity signal | inhibition, % at 2.6 µM | 650,000 tested, 0.91% active; in the data active = inhibition above about 50%;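 note: 0% = vehicle wells with protein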
# Target sequence (O75030 whole entry, looked up): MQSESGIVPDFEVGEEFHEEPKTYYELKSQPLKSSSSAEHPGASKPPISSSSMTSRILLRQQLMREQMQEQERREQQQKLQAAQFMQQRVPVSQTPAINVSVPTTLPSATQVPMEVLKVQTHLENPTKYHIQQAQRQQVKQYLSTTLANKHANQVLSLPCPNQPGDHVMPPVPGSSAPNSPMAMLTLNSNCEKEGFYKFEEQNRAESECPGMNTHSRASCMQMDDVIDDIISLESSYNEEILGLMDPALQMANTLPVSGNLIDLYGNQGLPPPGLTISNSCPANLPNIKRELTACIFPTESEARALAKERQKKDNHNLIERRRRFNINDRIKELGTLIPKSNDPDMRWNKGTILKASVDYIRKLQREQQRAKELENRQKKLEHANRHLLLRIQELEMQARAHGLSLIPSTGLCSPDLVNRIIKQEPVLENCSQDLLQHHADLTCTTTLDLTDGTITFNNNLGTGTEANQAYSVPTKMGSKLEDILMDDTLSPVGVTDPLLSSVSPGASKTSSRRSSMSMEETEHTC
# TEAD-YAP block – TEAD-YAP interaction inhibition; 640,000 tested, 1.4% active; HEK-TIYL cells, TEAD-Gal4/YAP UAS-luciferase luminescence; inhibition, % at 9.12 µM; in the data active = inhibition above about 32%;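 note: 0% = median of test compound wells and 100% = reference inhibitor wells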
# * marks the source's active call; other numbers are inactive results. Sampled rows, rich in hits. Any-hit rate of the full collection: about 3.5%.
SMILES,GPR151 ag,FBW7 activator,MITF inh,TEAD-YAP block
COc1cc(Nc2nc(Nc3ccc(NC(C)=O)cc3)c3ncn(C4CCCCC4)c3n2)cc(OC)c1OC,1,0,5,-7
COc1ccc(-c2cc(-c3cc(OC)ccc3O)[nH]n2)cc1,0,-1,12,-46
Cc1cc(NCc2cccc(C(F)(F)F)c2)nc(-c2csc3ccccc23)n1,0,0,14,-6
NNC(=O)/C(=C\c1ccco1)NC(=O)c1ccccc1,0,0,-5,35*
CC(=O)C/C(C)=N/NC(=O)C(C)Oc1ccc(Cl)cc1C (stereo not given),0,0,3,17
O=C1NC(=O)N(c2ccccc2)C(=O)/C1=C\c1ccccc1Br,1,0,-10,-5
C=CCNc1cc(-c2ccccc2)nc(-c2ccccn2)n1,0,-1,13,88*
CC(=O)NC(c1ccc(Cl)cc1Cl)c1ccc2cccnc2c1O (stereo not given),3,-1,42,89*
COC(=O)Cn1nnc2c(cnn2-c2ccccc2)c1=O,-3,1,10,-39
Oc1cccc2ccc(/C=C/c3cc4c(cc3Cl)OCO4)nc12,-7,0,0,68*
CCn1cnc2sc(C(=O)Nc3nc4ccc(Br)cc4s3)c(C)c2c1=O,1,0,-10,40*
COc1ccc(NC(=O)c2c(NC(=O)C(C)(C)C)sc3c2CCCCC3)cc1,0,0,-6,-5
O=[N+]([O-])c1ccccc1S(=O)(=O)N1CCN(Cc2ccsc2)CC1,0,0,40,5
c1cc(-n2cnc3c(NCCN4CCOCC4)nc(Nc4ccc(N5CCOCC5)cc4)nc32)cs1,1,0,-17,62*
O=C(N1CCC(c2ncncc2-c2ccncc2)CC1)C1(c2cccc(F)c2)CCCC1,-1,0,11,-5
c1ccc(CCNc2ccc3ncc(-c4cccs4)n3n2)nc1,0,0,-4,80*
CC1=NOC(=O)/C1=C/c1ccc(OCc2ccc(Cl)cc2)cc1,-2,0,56*,-42
CS(=O)(=O)Nc1ccc(C(=O)Nc2ccc3ccccc3c2)cc1,-3,0,1,-35
COCCCNc1ncnc2sc(C)cc12,2,0,-1,17
C=CCn1c(SCC(=O)Nc2ccc(C(C)=O)cc2)nnc1-c1cccs1,0,0,4,24
O=C1CCCN1CCCNc1nc(Nc2ccncn2)nc2c1ncn2-c1ccccc1,-2,0,5,38*
COc1cc(SC)ccc1C(=O)NCc1ccc(S(N)(=O)=O)cc1,1,0,4,4
COc1cc(C2Nc3ccccc3-c3nnc(SCc4ccccc4)nc3O2)ccc1O (stereo not given),-1,0,10,4
CCn1c(N2CCC(C(=O)NCCO)CC2)nc2ccccc21,0,0,0,-2
Cc1ccc2nc(C(C#N)C(=O)c3nc(S(C)(=O)=O)ncc3Cl)[nH]c(=O)c2c1 (stereo not given),1,0,-15,8
SMILES,GPR151 ag,FBW7 activator,MITF inh,TEAD-YAP block
CCCCOc1ccc(-c2nn(-c3ccccc3)cc2/C=c2\sc3nc(=O)c(C)nn3c2=O)cc1C,0,0,-24,9
c1ccc(-n2cnc3c(NCCN4CCOCC4)nc(Nc4cccnc4)nc32)cc1,1,0,-1,34*
c1ccc(-c2nc(NCc3cccnc3)c3ncn(-c4ccccc4)c3n2)cc1,-1,0,2,17
CCCN1C(=O)C(=O)c2cc(C)ccc21,0,0,2,-3
O=C(O)c1cccc2c1NC(c1ccccc1[N+](=O)[O-])C1CC=CC21 (stereo not given),0,0,67*,0
O=C(/C=C\Nc1cccc(F)c1)c1ccc2c(c1)OCO2,-4,0,0,55*
CCS(=O)(=O)C1=NN2C(=N)/C(=C\c3ccc([N+](=O)[O-])o3)C(=O)N=C2S1,0,-1,93*,3
COc1ccccc1CNc1ccc(C(=O)Nc2ccc(C)cc2C)cc1[N+](=O)[O-],2,1,7,57*
O=C(CNc1ccc(F)cc1)N/N=C/c1ccc(O)cc1O,0,0,9,-4
Cc1cc(=O)oc2c1ccc1oc(C(=O)c3ccccc3)c(-c3ccccc3)c12,0,0,6,72*
CC(O)c1ccc(N2Cc3ccccc3C2=O)cc1 (stereo not given),-7,0,-7,56*
O=C(NC1CCCCCC1)c1ccc2c(c1)OCO2,-7,0,3,44*
CCNc1nc(C)cc(NCc2ccccc2)n1,1,0,5,-7
